# Test results: PubChem BioAssay AID651815 (National Center for Advancing Translational Sciences (NCATS), 2012)
# In all, about 2,100 compounds went through this assay and about 1,100 (52%) were called active. Inconclusive results (about 29%) are left out. Calls come from the whole dose curve; as a rule, active = well fitted inhibition curve with a large enough effect; inconclusive = small, poorly fitted or top-dose-only effect; inactive = no such curve, though single readings can be large or run the other way. The set was probably picked from earlier hits. This is one part of the list.
# Target: DNA dC->dU-editing enzyme APOBEC-3F (Homo sapiens) (UniProt Q8IUX4)
# Assay: qHTS for inhibitors of Vif-A3F interactions: Cherry picks counterscreen; note: nearly all actives have a fitted effect of over 65% in size
# Details: HeLa A3F-eYFP/Vif cells, eYFP fluorescence, 24 h; series mostly up to 46.1 µM
# Description: The recent discovery and characterization of host restriction factors, which provide a potent defense to invading retroviruses, has provided new targets for antiviral drug development. APOBEC3G (A3G) and APOBEC3F (A3F) are potent cytidine deaminases that block HIV-1 replication; HIV-1 expresses the Vif protein, which counteracts A3G and A3F by binding to them and inducing their proteasomal degradation. The Vif-A3G and Vif-A3F interactions provide two potential targets for development of small molecules which can interfere with the ability of Vif to degrade A3G or A3F. […] To identify inhibitors that can interfere with Vif mediated degradation of A3G and A3F, we have developed Hela cell lines that stably express A3G or A3F tagged with eYFP at the C-terminal end (A3G-eYFP or A3F-eYFP, respectively) and Vif. In the absence of an inhibitor, Vif induces degradation of A3G-eYFP and A3F-eYFP, and the cells are not fluorescent. In the presence of an inhibitor, it is expected that Vif will be unable to degrade A3G-eYFP and/or A3F-eYFP, resulting in an increase in yellow fluorescence. In this counterscreen assay, Vif A3F was screened against the cherry picks ordered from the MLSMR. NIH Chemical Genomics Center [NCGC] NIH Molecular Libraries Probe Centers Network [MLPCN] MLPCN Grant: MH093245 Assay Submitter (PI): Vinay Pathak, National Cancer Institute
# A3F-Vif cells were harvested from T225 flask and resuspended in phenol free OPTI-MEM medium with 5% FBS. Then 5 uL of 140,000 cells/mL resuspended cells was dispensed into each well of low base Aurora COC 1,536-well plates (black walled, clear bottom) using a Multidrop Combi dispenser. After overnight culture at 37 deg C with 5% CO2, a total of 23 nL of compounds at 5 selected concentrations from the NPC or positive control (2 mM stock of MG132) in DMSO was transferred to each well of the assay plate using a pintool (Kalypsys, San Diego, CA), and the plates were further incubated at 37 deg C with 5% CO2 for 24 hours. After that, the plates were measured on Acumen Explorer (TTP Lab Tech). The fluorescence was detected by 488 nm/Ex and […].
# Potency is the fitted concentration of half-maximal effect.
# DNA dC->dU-editing enzyme APOBEC-3F (Homo sapiens), sequence (Q8IUX4 whole entry, looked up): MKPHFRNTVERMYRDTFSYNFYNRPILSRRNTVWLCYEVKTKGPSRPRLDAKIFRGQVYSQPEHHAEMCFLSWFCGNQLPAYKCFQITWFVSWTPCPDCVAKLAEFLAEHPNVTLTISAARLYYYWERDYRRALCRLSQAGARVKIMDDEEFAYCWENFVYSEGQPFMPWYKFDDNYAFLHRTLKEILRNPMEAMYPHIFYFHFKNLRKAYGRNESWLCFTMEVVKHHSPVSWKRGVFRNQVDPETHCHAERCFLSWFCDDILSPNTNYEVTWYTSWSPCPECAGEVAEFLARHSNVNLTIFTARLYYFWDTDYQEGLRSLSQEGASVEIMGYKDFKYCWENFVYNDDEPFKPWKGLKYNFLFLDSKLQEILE
row,SMILES,Potency
1,CCCOc1ccc(N)cc1N,inactive
2,COc1ccc2c(c1)N(C)/C(=C/c1cccc[n+]1C)S2,14 µM (active)
3,Cc1ccc(Cc2c(C3CCCCC3)nc3ccc(C)cn23)cc1,inactive
4,N#C/C(=C\c1ccc([N+](=O)[O-])o1)c1nc2ccccc2[nH]1,8.2 µM (active)
5,CCn1c(CNC(=O)C23CC4CC(CC(C4)C2)C3)nnc1SCC(=O)Nc1ccc(OC)cc1,inactive
6,COC(=O)COc1cccc2c(=O)n(CC(=O)NCc3ccccc3)ccc12,4.44 µM (active)
7,CC[n+]1cc(C)ccc1/C=C/c1ccc(N(C)C)cc1,17.7 µM (active)
8,Cc1cccc2cc3c(N)c(C(=O)Nc4ccc(N5CCOCC5)cc4)sc3nc12,12.5 µM (active)
9,CCn1c(O)c(/C=N/NC(=O)c2ccncc2)c(=O)n(CC)c1=S,inactive
10,COc1ccc(-c2n[nH]c(C)c2-c2ccc(OC)c(OC)c2)c(O)c1,7.9 µM (active)
11,N#C/C(=C\c1ccc(C(=O)O)cc1)c1nc2sc3c(c2c(=O)[nH]1)CCCC3,inactive
12,CCc1ccc(NC(=O)c2sc3nc(C)c(C(=O)Nc4ccc(C)cc4C)c(-c4ccco4)c3c2N)cc1,16.4 µM (active)
13,C/C(=N\Nc1nccnc1Cl)c1ccc(Cl)c(Cl)c1,inactive
14,CCCC(=O)Nc1nc2ccc(NC(=O)c3ccccc3F)cc2s1,4.44 µM (active)
15,FC(F)(Cl)c1nnc2ccc(Cl)nn12,6.27 µM (active)
16,O=C(O)c1cccc(-c2ccc(/C=N/Nc3ccc([N+](=O)[O-])cc3)o2)c1,18.4 µM (active)
17,Cc1ccc2nc(/C(C#N)=C/c3ccc(-c4ccc(F)cc4F)o3)[nH]c2c1,4.61 µM (active)
18,CC(C)CC[n+]1ccccc1/C=C/c1ccc(N(C)C)cc1,18.4 µM (active)
19,Cc1ccc(-c2cc(-c3ccco3)c3c(N)c(C(=O)NN)oc3n2)cc1,14.6 µM (active)
20,COCCNC(=S)N/N=C(\C)c1ccccc1O,inactive
21,CCCN1CCc2c(sc(NC(=O)c3ccc(S(=O)(=O)N(C)c4ccccc4)cc3)c2C(N)=O)C1,23.1 µM (active)
22,N#CC1=C(N)Oc2ccc3ccc(O)cc3c2C1c1ccsc1 (stereo not given),inactive

row,SMILES,Potency
1,CCOC(=O)C(=Cc1ccc(-n2cncn2)cc1)C(=O)OCC,7.9 µM (active)
2,Cc1cccc2cc3c(N)c(C(=O)N4CCc5ccccc54)sc3nc12,6.51 µM (active)
3,N#Cc1ccc(/C=C\c2nccc3c2[nH]c2ccccc23)cc1,15.8 µM (active)
4,C[C@]12CCC[C@H](O1)c1c(cc3c(c1O)C(=O)c1c(O)cc(O)cc1C3=O)O2,20.6 µM (active)
5,CCOc1ncccc1C(=O)NCc1ccc(OC)cc1,8.86 µM (active)
6,Cc1ccc2c(c1)C=CC(C#N)N2C(=O)c1ccccc1 (stereo not given),4.98 µM (active)
7,CCN1C(=O)/C(=C2/Sc3ccc(OC)cc3N2C)SC1=Nc1cccc(O)c1,17.7 µM (active)
8,COc1ccc(OC)c(NC(=O)c2cc(-c3cc(C)cc(C)c3O)n[nH]2)c1,inactive
9,CN(C)c1ccc(/C=C/c2ccnc3ccc(Br)cc23)cc1,4.61 µM (active)
10,CCOc1cc(/C=C2\N=C(SC(C)C(N)=O)N(c3ccc(OC(F)F)cc3)C2=O)ccc1O (stereo not given),4.44 µM (active)
11,Cc1ccc2[nH]c3c(c2c1)CN(C(=O)CN1CC(C)OC(C)C1)CC3 (stereo not given),inactive
12,COc1cc(/C=C2\SC(=S)N(Nc3ncc(C(F)(F)F)cc3Cl)C2=O)ccc1O,20.6 µM (active)
13,Cc1cc(C)c(C(=O)N(CCN(C)C)CC2CCCN(Cc3ccccc3F)C2)o1 (stereo not given),inactive
14,Cn1c(N)c(-c2ccccc2)c2ccc([N+](=O)[O-])cc2c1=O,14 µM (active)
15,CCOC(=O)/C=c1\s/c(=C\c2ccccc2C)c(=O)n1CC(=O)NCc1ccc2c(c1)OCO2,14 µM (active)
16,CCOC(=O)CSc1nc2c(c(=O)[nH]1)C(C)(CC)Cc1ccccc1-2 (stereo not given),5.8 µM (active)
17,CCc1ccc(C(=O)/C=C/c2ccc([N+](=O)[O-])o2)cc1,15.8 µM (active)
18,CC(=O)Nc1ccc(-c2ccnc3c2CC(C(=O)NCc2cccc(Cl)c2)O3)cc1 (stereo not given),3.53 µM (active)
19,COc1ccccc1OCC(=O)N/N=C/C=C/c1ccc([N+](=O)[O-])o1,16.4 µM (active)
20,Cc1cc(C)c2nccc(/C=C/c3ccc(N(C)C)cc3)c2c1,13 µM (active)
21,CCC[N+](C)(C)c1ccc(/C=C/c2ccncc2)cc1,18.4 µM (active)
22,NC(=S)N/N=C/c1cccc(O)c1O,inactive

row,SMILES,Potency
1,CN(C)c1ccc(/C=C/c2ccnc3cc(Cl)ccc23)cc1,2.91 µM (active)
2,O=C(c1ccccc1F)n1c2c(c3ccccc31)CCCC2,11.2 µM (active)
3,CO/N=C\CC(=O)Nc1ccc(Cl)c(Cl)c1,9.94 µM (active)
4,Cc1cccc(C)c1OCC(=O)N/N=C/c1ccc2c(c1)OCO2,3.53 µM (active)
5,O=C(Nc1ccc(N2CCOCC2)cc1)c1cccc2ccccc12,15.8 µM (active)
6,COc1ccc(OC)c(-c2cc(-c3cccnc3)nc(N)c2C#N)c1,3.53 µM (active)
7,N#C/C(N=Nc1ccccc1O)=N\Nc1ccccc1O,5.17 µM (active)
8,COc1ccccc1NS(=O)(=O)c1cc([N+](=O)[O-])ccc1N/N=C/c1sc(N2CCOCC2)nc1-c1ccccc1,1.46 µM (active)
9,CN(C)c1ccc2ccc3cccc4ccc1c2c34,13 µM (active)
10,O=C1/C(=C/c2ccc(O)cc2)SC(=S)N1Cc1cccnc1,inactive
11,CC1=C/C(=C\C=C(C#N)C#N)N(C)c2ccccc21,3.26 µM (active)
12,CCn1ncc(/C=N\NC(=O)c2csc3ccccc23)c1C,2.5 µM (active)
13,Cc1ccc2[nH]cc(/C=C/c3cc[n+](C)cc3)c2c1,6.27 µM (active)
14,CCOC(=O)c1cnc(-n2nc(C)cc2C)nc1NNc1cc(C)nc(-c2ccccc2)n1,inactive
15,Nc1c(C(=O)c2ccccc2)sc2nsc(SCCN3CCOCC3)c12,7.31 µM (active)
16,COc1cccc2sc(Nc3nc(-c4cc5ccccc5oc4=O)cs3)nc12,3.14 µM (active)
17,Cn1nnnc1SCCNCc1cc(Br)ccc1OCc1ccccc1Cl,inactive
18,COc1ccc(C(=O)Nc2sc3c(c2C#N)CCN(C(C)=O)C3)cc1,9.94 µM (active)
19,O=C(/C=C/c1cccs1)NCc1ccc2c(c1)OCO2,inactive
20,Cc1ccnc(N/C=C(\C#N)c2nc(-c3cccc(Br)c3)cs2)c1,15.8 µM (active)
21,CC1=C(C(=O)Nc2cccc(F)c2)C(c2ccsc2)C2=C(CC(C)(C)CC2=O)N1 (stereo not given),2.8 µM (active)
